# From PubChem BioAssay (Tox21)
# Records with an inconclusive call do not appear. Entries that show only a call come without a potency. Activity calls are given as the source filed them. Calls follow the shape of the dose curve; as a rule, active = well fitted inhibition curve with a large enough effect in the repeat runs; inconclusive = weak or mixed curves; inactive = no such curve, though single readings can be large or run the other way.
# Assay: qHTS assay to identify small molecule antagonists of the estrogen related receptor (ERR) signaling pathway (AID 1224819; also: nearly all actives have a fitted effect of over 50% in size)
# Details: ERR reporter cell line, luciferase inhibition; series mostly up to 46.1 µM
# Source text: National Center for Advancing Translational Sciences [NCATS]
# NIH Chemical Genomics Center [NCGC]
# U.S. Environmental Protection Agency [EPA]
# National Institutes of Environmental Health Sciences [NIEHS]
# National Toxicology Program [NTP]
# U.S. Food and Drug Administration [FDA]
# Estrogen related receptors (ERRs), the first orphan nuclear receptors discovered, play an important role in the control of cellular energy metabolism. ERRs are required for high-energy production in response to the environmental challenges. ERR-alpha was also identified as an adverse marker for breast cancer progression; ERR-alpha-positive tumors have a poor prognosis. To screen and to identify environmental compounds that perturb the ERR signaling pathways could provide valuable information for potential therapeutic or preventive measures in the treatment of metabolic disease. For identifying ERR antagonists, ERR cell line (provided by NTP) has been used to screen LOPAC library.
# Tox21 Assay Protocol Summary:
# The ERR cells were dispensed at 2,000 cells/5 ul/well in 1536-well white plates using a Multidrop dispenser. After the assay plates were incubated at a 37 C/5% CO2 incubator for 6 hours, 23 nL of compounds dissolved in DMSO, positive and negative controls or DMSO only was transferred to the assay plate by a pin tool. The plates were incubated at 37 C for 18 hours. 4 ul/well of One-Glo reagent was added into the assay plates using a Flying Reagent Dispenser. After 30 min incubation at room temperature, the luminescence intensity in the plates was measured using a ViewLux plate reader.
# Potency is read from the fitted curve at half-maximal effect.
row,SMILES,Potency
1,CN1CCc2cccc(Cl)c2CC1,inactive
2,CC(=O)OCC1=C(C(=O)[O-])N2C(=O)[C@@H](NC(=O)CCC[C@@H](N)C(=O)[O-])[C@H]2SC1.[Zn+2],inactive
3,CC(N)Cc1c[nH]c2ccc(O)cc12 (stereo not given),inactive
4,CCCN(CCC)C1Cc2cc(OC)c(OC)cc2C1,inactive
5,CN1CC[C@@]2(C)c3cc(OC(=O)Nc4ccccc4)ccc3N(C)[C@@H]12,inactive
6,COc1ccc2[nH]cc(CCN)c2c1,inactive
7,Cn1cnc(CCN)c1,inactive
8,O=C(O)[C@@H]1CCN1,inactive
9,C[C@H](N)CN1CCc2ccc(Br)cc21,inactive
10,NC1CCc2cc(O)c(O)cc2C1 (stereo not given),inactive
11,CCCCCN(C)CCC(O)(P(=O)(O)O)P(=O)(O)O,inactive
12,CCCN1CCO[C@@H]2c3cc(O)ccc3OC[C@H]21,inactive
13,c1ccc2c(N3CCNCC3)cccc2c1,inactive
14,CC[C@@]1(O)C(=O)OCc2c1cc1n(c2=O)Cc2cc3ccccc3nc2-1,0.123 µM (active)
15,C[N+]1(C)CCN(c2ccccc2)CC1,inactive
16,COc1ccc2c(c1)C13CCCCC1C(C2)N(C)CC3 (stereo not given),inactive
17,C[N+]1(C)C2CCC1CC(OC(=O)c1c[nH]c3ccccc13)C2 (stereo not given),inactive
18,NCCc1c[nH]c2ccc(O)cc12,inactive
19,C#CCN[C@H](C)Cc1ccccc1,inactive
20,c1ccc2sc(C3(N4CCCCC4)CCCCC3)cc2c1,inactive

row,SMILES,Potency
1,C[N+](C)(C)CC#CCOC(=O)Nc1cccc(Cl)c1,inactive
2,CN(C(=O)Cc1ccc(Cl)c(Cl)c1)C(CN1CCCC1)c1cccc(OCC(=O)O)c1 (stereo not given),inactive
3,N[C@@H](Cn1oc(=O)[nH]c1=O)C(=O)O,inactive
4,NC(N)=NOCCC(N)C(=O)O (stereo not given),inactive
5,Clc1ccc(C(c2ccc(Cl)cc2)n2cc[n+](CC(OCc3ccc(Cl)cc3Cl)c3ccc(Cl)cc3Cl)c2)cc1 (stereo not given),19.6 µM (active)
6,CC(C)(C)c1cc(C=C(C#N)C#N)cc(C(C)(C)C)c1O,0.276 µM (active)
7,Cc1sc2ccccc2c1CC1=NCCN1,inactive
8,COc1ccc2c(c[n+](C)c3c4cc5c(cc4ccc23)OCO5)c1OC,9.08 µM (active)
9,CCCN1CCC[C@H](c2cccc(O)c2)C1,inactive
10,C[C@]12Cc3cn4c(nc3C=C1CCC1C2CC[C@@]2(C)[C@H]1CC[C@@]2(O)C#N)nc1ccccc14 (stereo not given in full),10.6 µM (active)
11,O=c1ccc2[nH]cc(C3=CCNCC3)c2[nH]1,inactive
12,CC(C)(C)c1o[nH]c(=O)c1CC(N)C(=O)O (stereo not given),inactive
13,O=C(Cc1ccc(Cl)c(Cl)c1)N1CCCCC1CN1CCCC1 (stereo not given),inactive
14,c1ccc2c(c1)[I+]c1ccccc1-2,0.031 µM (active)
15,CC1=NN=C(c2ccc(N)cc2)c2cc3c(cc2C1)OCO3,inactive
16,CC(=O)NBr,inactive
17,NCCc1ccc(S(=O)(=O)F)cc1,inactive
18,CN1CCC[C@@H]1Cc1c[nH]c2ccc(Nc3ncccc3[N+](=O)[O-])cc12,inactive
19,C=CCN1CC[C@]23CCCCC2[C@H]1Cc1ccc(O)cc13 (stereo not given in full),inactive
20,Cc1[nH]c2ccc(O)cc2c1CCN,inactive
